Assay outcomes from PubChem BioAssay.
Only some compounds are listed: those with a hit (about 2.9% of all), similar ones and a draw of the others.
IP6K1 inhibitor = IP6K1 kinase inhibition; activity change, % (series mostly up to about 58 µM); Q92551; AID 1645851; IP6K1 kinase, ADP-Glo luminescence, 2 h; hits give low values; actives 0.81% (n = 140,000); in the data active means activity change below about -25%
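ADP-Glo luminescence measures ADP made by human IP6K1 during a 2 h RT reaction with ATP/IP6 (mix at 1.3 mM/130 uM); top library doses 57.5 and 19.1 uM final.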
HEK293 viab = reduces viability of HEK-293 SNCA reporter cells. HEK-293-SNCA-luc viability, GF-AFC fluorescence, 24 h. Potency, µM (top dose mostly 57.1 µM), most hits filed as cytotoxic. actives 0.12% (n = 150,000); further: nearly all actives have a fitted effect of over 30% in size
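HEK-293-SNCA-luc cells (1500/well) plated 24 h, then exposed 24 h to a dilution series; GF-AFC added 30 min at 37C, fluorescence 405/540 nm; normalised to medium-only and DMSO wells, Hill fit.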
SNCA expr inh = reduces expression of the alpha-synuclein gene; HEK-293 SNCA-luciferase knock-in, luminescence, 24 h; Potency, µM (doses to about 57.2 µM), hits mostly inhibitors; actives 0.17% (n = 140,000); further: nearly all actives have a fitted effect of over 45% in size
KDM5B inhibitor = inhibitors of human KDM5B histone demethylase. KDM5B demethylase, FDH-coupled NADH fluorescence (FDH is formaldehyde dehydrogenase). Potency, µM (highest dose often 57.7 µM), hits mostly inhibitors. actives 2.6% (n = 220,000). AID 1347165; further: nearly all actives have a fitted effect of over 70% in size
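KDM5BΔAP (200 nM final) in 50 mM HEPES pH 7.5, 0.01% Tween-20 was preincubated 10 min at RT with compound over a concentration range. Substrate mix (H3K4me3 12.5 µM, α-KG 25 µM, Fe²⁺, ascorbate, NAD⁺, FDH) was added, and NADH fluorescence change over 30 min gave dose-response curves.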
Hits are given with their value; [ ] = dose if it differs, or a comment. Unless noted, the call rests on the fitted dose curve; in most records, active means well fitted curve in the direction sought with a large enough effect; inconclusive means small, poorly fitted or top-dose-only effect, or another doubt; inactive means no such curve, though single readings can be large; an effect the other way counts as inactive or inconclusive.

CCc1noc(-c2cccn3c(CNC(=O)c4ccco4)nnc23)n1 was read as IP6K1 inhibitor inactive, HEK293 viab inactive, SNCA expr inh inactive and KDM5B inhibitor 28.2µM.
For O=[S+]([O-])(CCC(F)(F)F)NC1CCN(Cc2cccc(-c3cccs3)c2)CC1 the results were IP6K1 inhibitor inactive, HEK293 viab inactive[12.5 µM] and SNCA expr inh inactive.
COc1ccc(C(C)=O)cc1CSCc1coc(-c2ccccc2)n1 was read as KDM5B inhibitor inactive.
Screening CC(Sc1nc(-c2ccccc2)cs1)C(=O)NC1(C#N)CCCCC1 (centres undefined) returned KDM5B inhibitor inactive.
CCCc1noc(-c2cccn3c(CNC(=O)c4ccc(Cl)cc4)nnc23)n1 was read as IP6K1 inhibitor inactive, HEK293 viab inactive, SNCA expr inh inactive and KDM5B inhibitor inconclusive.
CC1(C(=O)NCCN2CCOCC2)CCCc2cnc(NCc3ccccc3)nc21 (centres undefined) was read as IP6K1 inhibitor inactive, HEK293 viab inactive, SNCA expr inh inactive and KDM5B inhibitor 35.5µM.
COc1ccc(OCC2CC3(CCCCC3)CN2S(C)(=O)=O)cc1 (centres undefined) was read as IP6K1 inhibitor inactive, HEK293 viab inactive and SNCA expr inh inactive.
For O=C(CCc1ccccc1)NCc1nnc2ccc(-c3ccccc3)nn12 the results were IP6K1 inhibitor inactive, HEK293 viab inactive, SNCA expr inh inactive and KDM5B inhibitor 28.2µM.
`Cc1cc(-c2cc3c(nc2-c2ccccc2)nc(C(=O)NCCN(C)C)n3C)ccn1` gave IP6K1 inhibitor inactive, HEK293 viab inactive, SNCA expr inh inactive and KDM5B inhibitor inactive.
For CCCC(=O)Nc1nc(-c2ccc3c(c2)CCO3)cs1 the results were KDM5B inhibitor inactive.
For Cc1noc(C)c1-c1cc2cc(CO)oc2c(-c2ccc([S+](C)(=O)[O-])cc2)n1 the results were IP6K1 inhibitor inactive, HEK293 viab inactive, SNCA expr inh inactive and KDM5B inhibitor 35.5µM.
`O=C(Cc1ccc(Cl)cc1)N1CCN(c2ccccc2O)CC1` gave KDM5B inhibitor inactive.
`Cc1cc(CN(C)c2ccc(-c3nc(COc4ccccc4)no3)cn2)on1` gave IP6K1 inhibitor inactive, HEK293 viab inactive, SNCA expr inh inactive and KDM5B inhibitor 35µM.
Screening O=C(Cc1ccccc1)Nc1cccc(-c2nc3cccnc3s2)c1 returned IP6K1 inhibitor inactive, HEK293 viab inactive, SNCA expr inh inactive and KDM5B inhibitor inconclusive.
CCCCn1nc(C(=O)Nc2nccs2)c2ccccc2c1=O was read as KDM5B inhibitor inactive.
For CC(C)c1ccc([S+](=O)([O-])c2nnn3c2nc(NCc2ccncc2)c2ccccc23)cc1 the results were IP6K1 inhibitor inactive, HEK293 viab inactive, SNCA expr inh inconclusive and KDM5B inhibitor 79.4µM.
For Cc1ccccc1N1CCN(C(=O)c2noc(-c3ccc[nH]c3=O)n2)CC1 the results were IP6K1 inhibitor inactive, HEK293 viab inactive, SNCA expr inh inactive and KDM5B inhibitor 28.2µM.
Screening C(=N\N=C1c2ccccc2-c2ccccc21)/c1cccs1 returned KDM5B inhibitor inactive.
Cc1nn(-c2ccccc2)nc1C(=O)N[C@H](C)c1onc(C)c1C(=O)O was read as IP6K1 inhibitor inactive, HEK293 viab inactive, SNCA expr inh inactive and KDM5B inhibitor 31.6µM.
Screening O=C1CC(c2ccccc2)N(Cc2ccccn2)CCCCCN1 (centres undefined) returned IP6K1 inhibitor inactive, HEK293 viab inconclusive, SNCA expr inh inactive and KDM5B inhibitor inactive.
`COC(=O)[C@@H]1Cc2nc[nH]c2CN1Cc1ccc(OC)c2ccccc12` gave IP6K1 inhibitor inactive, HEK293 viab inactive, SNCA expr inh inactive and KDM5B inhibitor 31.6µM.
O=C1N(Cc2ccccc2F)CCOC12CCN(Cc1ccccc1F)CC2 was read as IP6K1 inhibitor inactive, HEK293 viab inactive, SNCA expr inh inactive and KDM5B inhibitor 15.8µM.
`O=C(c1ccc(Cl)cc1)N1CCC2(CC1)CC(c1cccc(C(F)(F)F)c1)=NO2` gave IP6K1 inhibitor inactive.
`COc1ccc(-c2nc3cc(NC(=O)c4cccs4)ccc3o2)cc1` gave KDM5B inhibitor inactive.
CC(=O)Nc1cccc(-c2cc(C(=O)NCc3c(C)cc(C)[nH]c3=O)c3c(c2)N(C(C)C)CCO3)c1 was read as IP6K1 inhibitor inactive, HEK293 viab inactive, SNCA expr inh inactive and KDM5B inhibitor 28µM.
For O=C1COc2ccc(Nc3ccc(Cl)cc3)nc2CN1Cc1nc2ccccc2s1 the results were IP6K1 inhibitor inactive, HEK293 viab 32µM, SNCA expr inh inconclusive and KDM5B inhibitor 35µM.
Screening O=C(NCCNC(=O)c1nc2ccccc2c(=O)[nH]1)c1ccc2ccccc2c1 returned KDM5B inhibitor inactive.
Screening CCC1C(=O)N(C)c2cnc(Nc3ccc(C(=O)NC4CCC(N5CCN(CC6CC6)CC5)CC4)cc3OC)nc2N1C(C)C (centres undefined) returned IP6K1 inhibitor inactive and HEK293 viab 23.8µM.
`Cc1ccc(-n2nc3n(c2=O)CCN(C(=O)c2ccc(Cl)nc2)C3)cc1` gave IP6K1 inhibitor inactive, HEK293 viab inactive, SNCA expr inh inactive and KDM5B inhibitor 25.1µM.
Screening Cc1cccc2c1O[C@H]1[C@H](C(N)=O)CN(C(=O)OCc3ccccc3)[C@@H]21 returned IP6K1 inhibitor inactive.
Screening CN1CCOc2c(C(=O)NCc3cnn(C)c3)cc(-c3ccc(CO)cc3)cc21 returned IP6K1 inhibitor inactive, HEK293 viab inactive, SNCA expr inh inactive and KDM5B inhibitor 20µM.
`CC(=O)NCC(=O)N1Cc2ccccc2CC2(CCCCN2CC2CCNC2)C1` (centres undefined) gave IP6K1 inhibitor inactive, HEK293 viab inactive, SNCA expr inh inactive and KDM5B inhibitor 2.82µM.
For CC1=C[C@@H](CNCCN(C)C)[C@H](C(C)C)C[C@H]1Cc1nnc(-c2ccc(C)cc2)o1 the results were IP6K1 inhibitor inactive, HEK293 viab inactive, SNCA expr inh inactive and KDM5B inhibitor inactive.
CC1(COc2cccnc2)COc2ccc(C(=O)NCC3CCOCC3)cc2N1 (centres undefined) was read as IP6K1 inhibitor inactive, HEK293 viab inactive, SNCA expr inh inactive and KDM5B inhibitor 35.5µM.
`CCCOc1nccnc1NC1CCN(C(=O)c2ccccn2)CC1` gave IP6K1 inhibitor inactive, HEK293 viab inactive, SNCA expr inh inactive and KDM5B inhibitor 28.2µM.
Screening O=C(c1ccccn1)N1CCCC2(C1)Nc1cccnc1NC2=NC1CCCC1 (centres undefined) returned IP6K1 inhibitor inactive, HEK293 viab inactive, SNCA expr inh inactive and KDM5B inhibitor inconclusive.
CN(C)C(=O)c1cc(-c2ccccc2F)cc2c1OCCN2Cc1cccnc1 was read as IP6K1 inhibitor inactive, HEK293 viab inactive, SNCA expr inh inconclusive and KDM5B inhibitor inactive.
